# About 83,000 compounds went through this panel and 20% of them were active in at least one assay; those are over-represented in the sample as a whole.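 Interpretation: 100, growth as untreated; towards 0, rising growth inhibition; 0, no net growth; 0 to -100, cell death. Compounds scoring below 10 were considered active.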 Unmarked numbers belong to inactive results. Active and inactive are the calls of the source.
# Legend:
# Experiment in all cases: NCI-60 one-dose screen, 48 h (100 = growth as untreated, 0 = no growth, -100 = all killed)
# Settings in all cases: 10 µM unless noted
# [1] = tested on: NCI-H23 lung
# [2] = tested on: NCI-H226 lung
# [3] = tested on: NCI-H322M lung
# [4] = tested on: HOP-62 NSCLC
# [5] = tested on: NCI-H460 lung
# [6] = tested on: HOP-92 NSCLC
# [7] = tested on: NCI-H522 lung
# [8] = tested on: A549/ATCC NSCLC
# [9] = tested on: 786-0 renal
# [10] = tested on: DU-145 prostate
# [11] = tested on: K-562 leukemia
# [12] = tested on: MALME-3M melanoma
# [13] = tested on: MDA-MB-231 breast
# [14] = tested on: SF-268 CNS
# [15] = tested on: SF-295 CNS
# [16] = tested on: SF-539 CNS
# [17] = tested on: UACC-257 melanoma
# [18] = tested on: M14 melanoma
# [19] = tested on: COLO 205 colon
Compound,growth [1],growth [2],growth [3],growth [4],growth [5],growth [6],growth [7],growth [8],growth [9],growth [10],growth [11],growth [12],growth [13],growth [14] [%],growth [15] [%],growth [16],growth [17],growth [18] [%],growth [19] [%]
Fc1ccc(C2CC(c3cccc(Nc4ccncc4)c3)=NN2c2ccccc2)cc1 (configuration not stated),86.3%,95.5%,70.6%,49.5%,-41.9% (active),37.1%,75.8%,43.1%,81.7%,44.1%,0.671% (active),-5.72% (active),64.3%,73.1,73.4,69.7%,37.8%,98.8,–
Cc1ccc(/C=C/C(=O)c2ccc(N)cc2)c(C)c1,10.4%,109%,93%,104%,97.2%,88.2%,-76.5% (active),99.2%,-63.5% (active),78.3%,–,-75.6% (active),56.8%,36.6,95.5,91%,108%,50.6,60.3
NC(=O)c1ccc[n+](CC(=O)N2CCN(c3cc4c(cc3F)c(=O)c(C(=O)O)cn4C3CC3)CC2)c1,92.4%,97.3%,104%,111%,101%,133%,-73.1% (active),104%,74.6%,96.4%,–,6.59% (active),99.8%,76.7,108,88.6%,89.4%,76.4,63.1
COc1ccc(/C=C(/c2ccccc2)[N+](=O)[O-])cc1,-47.9% (active),-6.73% (active),4.07% (active),-36.2% (active),-23.3% (active),-55.6% (active),-83.6% (active),5.17% (active),-93.4% (active),-85.5% (active),-7.82% (active),-44.2% (active),-49.3% (active),47.6,33.2,-89.2% (active),-0.12% (active),42.8,–
Fc1ccc(C2CC(c3cccc(Nc4ccncc4)c3)=NN2c2cc(Cl)cc(Cl)c2)cc1 (configuration not stated),80.2%,90.5%,73%,44.4%,-75.5% (active),58.3%,73%,29.1%,102%,30.2%,0.115% (active),15.3%,61.4%,72.4,63.3,83%,85.9%,104,–
NC(=O)c1ncn(C2OC(CO)C(O)C2O)n1 (configuration not stated),89%,87.6%,86.5%,71.8%,104%,79%,79.6%,96.3%,91.6%,85.1%,61.1%,93.8%,103%,98,99.9,97.6%,97.7%,92.8,–
O=C(Nc1ccccc1)Oc1ccccc1-c1ccccc1,97.7%,93.3%,105%,74.9%,99.7%,94.7%,83.7%,73.8%,93.5%,105%,–,95%,109%,96.2,97.4,105%,80.8%,85.2,96
O=C(Nc1nc2ccc(C(=O)N3CCN(c4ccc(Cl)c(Cl)c4)CC3)cc2s1)c1ccc(NCCc2ccccc2)c([N+](=O)[O-])c1,93.3%,87.8%,95.5%,96.6%,110%,91.7%,75.9%,97.9%,107%,101%,84.2%,86.8%,86.2%,97,96.4,101%,99.4%,98.5,–
Cn1ncc2c(Nc3ccccc3Cl)nc(Cl)nc21,100%,88.4%,87.3%,98.2%,114%,72.8%,40.5%,103%,103%,139%,–,122%,87%,114,103,102%,128%,124,127

# Reference: PubChem BioAssay (NCI)
